Rows were chosen to be rich in hits. Some 21% of all compounds tested hit in one or more screens of this group.
HCV inhibitor = qHTS Assay for Inhibitors of Hepatitis C Virus (HCV). 340,000 tested, 3.4% active. Potency, µM (highest dose often 41.8 µM), most hits filed as inhibitors. Huh7.5.1 HCVcc-Cre infection, luciferase reporter, 44 h
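After 44 h co-culture of compound, cells and HCVcc-Cre (~0.5 moi), substrate is added for 15 min at room temperature and luciferase measured over 15 sec. Cells were seeded at 1,000/well and pre-cultured 4 h.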
Pf growth 96h = Primary qHTS for delayed death inhibitors of the malarial parasite plastid, 96 hour incubation | Potency, µM (titrated, usually from 28.7 µM), actives largely listed as inhibitors | P. falciparum luciferase reporter growth, 96 h | 320,000 tested, 6.9% active | AID 504834, 2011
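P. falciparum expressing integrated firefly luciferase grown in erythrocytes (2% hematocrit, 0.05% parasitemia final) with compounds for 96 hours at 37 C, 5% CO2. Growth inhibition read as loss of luminescence after adding luciferase detection reagent.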
AMA1-RON2 inh = qHTS for Inhibitors of AMA1-RON; Towards Development of Antimalarial Drug Lead: Primary Screen; AlphaScreen AMA1-biotinylated RON2 peptide binding; Potency, µM (top dose mostly 58.2 µM), actives largely listed as inhibitors; 360,000 tested, 0.2% active; AID 720542, 2013; note: nearly all actives have a fitted effect of over 45% in size
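AMA1 (3D7) with his tag at 25 nM final met compounds first, then biotinylated RON2 peptide at 25 nM; detection used donor plus acceptor beads, 10 µg/mL apiece, read by AlphaScreen after 30 min at room temperature.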
Cycloheximide cs = Cycloheximide Counterscreen for Small Molecule Inhibitors of Shiga Toxin; cell reporter, cycloheximide protein synthesis inhibition counterscreen; max response, %; 300,000 tested, 12% active; AID 2314, 2010; in the data active = max response mostly above about 13%, no sharp cut-off; inactive = mostly below about 14%; note: read at 38.3 µM for the half of the compounds with a filed dose
Shiga inhibitor = A qHTS for Small Molecule Inhibitors of Shiga Toxin. Vero cells, Shiga toxin protein synthesis inhibition reporter. inhibition, % at 38.7 µM. 290,000 tested, 9.2% active; in the data active = inhibition mostly above about 28%, no sharp cut-off; inactive = mostly below about 43%
Pf growth 48h = Primary qHTS for delayed death inhibitors of the malarial parasite plastid, 48 hour incubation. P. falciparum luciferase growth in erythrocytes, 48 h. Potency, µM (titrated, usually from 28.7 µM), actives largely listed as inhibitors. 310,000 tested, 5.9% active
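Growth was read as firefly luciferase luminescence after a 48 h, 37 C, 5% CO2 exposure of compounds to reporter-bearing P. falciparum cultures (0.1% parasitemia, 2% hematocrit final) in Albumax-supplemented RPMI 1640.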
Numbers stand for hits; - = inactive; ? = inconclusive; . = not tested or not shown; [ ] = remark or other dose. Unless noted, calls come from the whole dose curve; as a rule, active = well fitted curve in the direction sought with a large enough effect; inconclusive = small, poorly fitted or top-dose-only effect, or another doubt; inactive = no such curve, though single readings can be large; an effect the other way counts as inactive or inconclusive.

SMILES	HCV inhibitor	Pf growth 96h	AMA1-RON2 inh	Cycloheximide cs	Shiga inhibitor	Pf growth 48h
COCCNC(=O)C1(C)CCN(C(=O)c2ccc(OC)c(F)c2)C1 (stereo unspecified)	.	.	-	.	.	.
C#CCN[C@@H]1CCc2ccccc21	.	-	.	.	.	-
C[C@@H]1OC(Oc2ccccc2-c2cc(=O)c3c(O)cc(O)c([C@@H]4O[C@H](CO)[C@@H](O)[C@H](O)[C@H]4O)c3o2)[C@H](O)[C@H](O)[C@H]1O (stereo partly specified)	.	.	.	-	-	.
CC(C)c1ccc(NC(=O)C2Cc3c(-c4ccc(Cl)cc4)ccnc3O2)cc1 (stereo unspecified)	.	.	-	.	.	.
O=C(c1ccc(C(F)(F)F)cc1)n1ccc(-c2cccs2)n1	-	-	-	-	-	-
Cc1cc(Cn2nc(C(=O)NCc3cccc(C(F)(F)F)c3)cc2-c2ccccc2)on1	?	?	-	.	.	?
CC(=O)Nc1ccc(S(=O)(=O)Nc2nc3cc4c(cc3nc2Cl)OCCO4)cc1	-	-	-	-	-	-
CC(C)C[C@@]12C(=O)N(c3cccc(F)c3)C(=O)N1[C@H](c1ccc(F)cc1)[C@@H]1C(=O)N(C3CCCCC3)C(=O)[C@@H]12	-	?	-	.	.	10µM
Cc1onc(-c2c(Cl)cccc2Cl)c1COC(=O)c1ccc(Cl)cc1	?	13µM	-	-	-	?
CCN(CC)c1ccc2cc(C(=O)NCc3ccc(F)cc3)c(=N)oc2c1	.	1.7µM	.	-	-	?
Cc1ccc(S(=O)(=O)N2CCOC2CNC(=O)C(=O)NCc2ccccn2)cc1 (stereo unspecified)	.	-	-	-	-	-
COc1cc2cc(C(c3nnnn3C3CCCCC3)N(C)C3CCCCC3)c(=O)[nH]c2cc1OC (stereo unspecified)	?	-	-	-	-	5.9µM
CC/C(=N\NS(=O)(=O)c1ccc(C)cc1)c1ccco1	-	-	-	-	-	.
CCn1c(=O)c(C(=O)Nc2ccccc2S(N)(=O)=O)c(O)c2ccccc21	?	-	-	11.8	-	-
C=CCOC(=O)C(C#N)c1nc2ccccc2nc1N1CCN(Cc2ccccc2)CC1 (stereo unspecified)	-	-	-	-	-	?
Cc1ccc(C2CCN(C(=S)NC(C)C)C2)cc1 (stereo unspecified)	-	-	-	-	64	-
Cc1ccc(C2=NCN(c3ccc(C(=O)O)cc3)C(=S)N2)cc1	.	-	.	39	-	-
O=C(O)CCc1ccc(-c2ccccc2)n1CC1CCCO1 (stereo unspecified)	-	.	-	-	-	-
COc1ccc(CN2CCN(c3cccc(C)c3C)CC2)cc1OC	-	.	-	-	-	.
CCCOc1ccc(N2CC(C(=O)NC3=NCCS3)CC2=O)cc1 (stereo unspecified)	-	?	-	-	-	-
COC(=O)c1ccc(-c2nc3cc(Cl)c(N)cc3s2)cc1	-	-	-	48	106	-
O=C(Nc1ccc(Cl)cc1)C(Cl)C(=O)c1ccccc1 (stereo unspecified)	-	-	-	19	-	-
CCCn1c(SCC(=O)NC2CCCCC2)nnc1-c1ccccn1	-	-	-	-	-	-
Cc1ccc(-n2ncc(Br)c(Br)c2=O)cc1	?	-[5.75 µM]	-	-	-	-
CCn1c(SCC(=O)Nc2ccc(C)cc2)nc2sc3c(c2c1=O)CCN(C)C3	?	0.37µM	-	-	-	3.7µM
SMILES	HCV inhibitor	Pf growth 96h	AMA1-RON2 inh	Cycloheximide cs	Shiga inhibitor	Pf growth 48h
COc1ccc(Cl)cc1-c1n[nH]c(=S)n1Cc1ccccc1	-	?	-	-	-	-
CC(C)(C)NS(=O)(=O)c1ccc(NC(=O)C2CC(=O)N(CCc3ccc(F)cc3)C2)cc1 (stereo unspecified)	-	-	-	-	-	?
COc1cc(C(=O)NC(CCSC)C(=O)Nc2ccc(N3CCOCC3)cc2)cc(OC)c1OC (stereo unspecified)	.	.	-	.	.	.
COc1ccc(C(=O)N=c2nc3ccccn3s2)cc1	-	-	-	38	-	.
O=C1CC(SC2=NCCS2)C(=O)N1c1cccc(Cl)c1Cl (stereo unspecified)	-	-	-	-	-	-
CCC/C=N/Nc1nc2ccccc2s1	-	2.62µM	-	34.6	107.7	-
COc1cccc(NC(=O)CN2C(=O)COc3ccc(S(=O)(=O)N4CCC(C)CC4)cc32)c1	-	-	-	-	-	?
COc1cc2c(cc1NC(=O)Nc1ccc(C)cc1)oc1ccccc12	?	-	-	19	-	.
CCOC(=O)c1cnn(-c2ccc(Cl)cc2)c1C1CCN(C(=O)OC(C)(C)C)CC1	13µM	-	?	-	-	.
O=C(O)Cn1nnc2ccccc21	-	-	-	-	-	-
O=C(CSc1nncn1-c1ccccc1)N1CCCC1	-	-	-	-	-	-
CCc1cccc2c(C(=O)CSc3nnc(-c4ccncc4)n3C)c[nH]c12	-	10µM	-	-	-	?
CNC(=O)CCn1nc(-c2ccccc2)c2ccccc2c1=O	-	15µM	-	-	-	-
CCOc1ccc(CNC(=O)C2CCN(c3nn4c(=O)cc(C)nc4s3)CC2)cc1	-	?	-	-	-	-
Cc1ccc(NC(=S)/N=C(\N)Nc2nc(C)c3cc(C)c(C)cc3n2)cc1C	?	10.4µM	-	-	-	?
Cc1onc(-c2c(Cl)cccc2Cl)c1-c1nnc(-c2ccc(Cl)cc2)o1	18µM	-	-	-	-	?
CC1CCN(C(=O)CSc2nnc(-c3ccco3)o2)CC1	-	-	-	-	-	.
Cc1cccc(N2CCN(C(=O)CCNS(=O)(=O)c3cccs3)CC2C)c1 (stereo unspecified)	-	-	-	16	66	-
CCOc1ccc(C(CC(=O)O)NC(=O)Cc2ccc(Cl)cc2)cc1 (stereo unspecified)	-	3.3µM	-	-	-	-
N#Cc1c(-c2ccccc2)ccnc1N1CCOCC1	-	-	-	-	-	-
CCOc1ccccc1N1CCN(C(=O)c2ccncc2)CC1	-	.	-	-	-	-
N#Cc1ccc(CSCC(=O)O)cc1	-	-	-	-	-	-
CCCc1cnc(N2CCN(C(=S)NC)CC2)nc1	-	-	-	44	66	-
Nc1nnnn1/N=C/c1ccc(O)cc1	-	2.1µM	-	-	-	.
CC(=O)Nc1ccc(NC(=O)c2ccc(N(C)S(=O)(=O)c3ccc(C)cc3)cc2)cc1	-	10µM	-	-	-	-
O=C(Nc1cccc(Cn2cccn2)c1)c1cc2c(s1)CCCC2	?	.	-	77	143	-
c1ccc(-c2nnc3oc(-c4cccs4)nn23)cc1	.	.	-	.	.	.

Screening results from PubChem BioAssay.
